About 83,000 compounds went through this panel and 20% of them were active in at least one assay; those are over-represented in the sample as a whole.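 Single-dose data. Exposure time 48 hours. Values below 10 considered active.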 Active and inactive are the calls of the source.
Test system: HL-60(TB) leukemia
Assay: NCI-60 one-dose screen, 48 h (100 = growth as untreated, 0 = no growth, -100 = all killed)
Conditions: 10 µM unless noted

SMILES	growth
O=[N+]([O-])c1ccc(N/N=C/C2CCCCCC2)c([N+](=O)[O-])c1	97.1% (inactive)
Cc1ccc(/C=C2\CN(C(=O)C(Cl)Cl)C/C(=C\c3ccc(C)cc3)C2=O)cc1	-21% (active)
C=C1c2c(C)nn(-c3ccc(O)cc3)c2N(C)C23C[C@@H]1C1(C)c4c(C)nn(-c5ccc(O)cc5)c4N(C)C(C)(C[C@H]12)C3 (some centres undefined)	4.76% (active)
COc1ccc2[nH]c(=O)c(CNc3ccc(Nc4nccc(-c5ccc(Cl)cc5)n4)cc3)cc2c1	78.2% (inactive)
O=C1NC(=Nc2ccc(O)cc2)S/C1=C\c1cccc(Cl)c1	22.9% (inactive)
Cc1cc(=O)cc(C)n1-c1ccccc1	103% (inactive)
Fc1cc2c(cc1Cl)N(c1ncnc3ccc(-c4cnc5cnccn45)cc13)CC2	-7.92% (active)
Fc1ccc(C2CC(c3cccc(Nc4ccncc4)c3)=NN2c2ccc(Cl)cc2)cc1 (centres undefined)	17.2% (inactive)
Cl.Fc1c[c-]c(-c2ccccn2)c(F)c1.[Pt].c1ccc([PH+](c2ccccc2)c2ccccc2[PH+](c2ccccc2)c2ccccc2)cc1	-24.7% (active)
COc1cc(-c2nc3sc(C)cn3c2/C=C2\C(=O)Nc3ccccc32)c(Br)c(OC)c1OC	-7.35% (active)
Cn1cc(C=O)c2ccccc21	92.8% (inactive)
CCSC(SCC)c1ccc(Cl)cc1	116% (inactive)
C=CCCC1(C)NC(=O)NC1=O (centres undefined)	97.7% (inactive)
Cn1ccc2c1CC1CN(Cc3ccco3)C(=O)C1C2C(=O)O (centres undefined)	98.8% (inactive)
CC(C)C(=O)OCCOc1ccc(C(C)(C)C)cc1	107% (inactive)
CCn1cc(C(=O)O)c(=O)c2cc(F)c(N3CCNCC3)cc21	96.9% (inactive)
N#Cc1cc2[nH]c3ccc(OC(F)(F)F)cc3c2oc1=O	99.8% (inactive)
COc1ccc2c(c1)O/C(=C\c1cccc(OCC(=O)Nc3nc(C)c(C)s3)c1)C2=O	-77.3% (active)
CC[C@H](C)[C@H](NC(=O)[C@H](CCCCN)NC(=O)[C@H](CCCCN)NC(=O)[C@@H](NC(=O)[C@@H](NC(=O)[C@@H](N)Cc1cnc[nH]1)[C@@H](C)CC)[C@@H](C)CC)C(=O)N[C@@H](CCCNC(=N)N)C(=O)N[C@H](C(=O)N[C@@H](Cc1c[nH]c2ccccc12)C(=O)N[C@@H](Cc1ccc(O)cc1)C(=O)N[C@@H](CCCNC(=N)N)C(=O)N[C@@H](CCCCN)C(=O)N[C@@H](C)C(=O)N[C@@H](Cc1c[nH]c2ccccc12)C(=O)N[C@@H](Cc1cnc[nH]1)C(=O)N[C@H](C(=O)N[C@@H](CC(C)C)C(=O)NCC(=O)N[C@@H](CCCCN)C(=O)N[C@H](C(N)=O)C(C)C)C(C)C)[C@@H](C)O	89.5% (inactive)
C=C1c2nc3ccccc3n2C=C(c2cccc(Cl)c2)N1Cc1ccc(OC)cc1	-25% (active)

SMILES	growth
FC(F)(F)c1cc(NC2=NCCN=C(Nc3cc(C(F)(F)F)cc(C(F)(F)F)c3)SS2)cc(C(F)(F)F)c1	52.9% (inactive)
COc1ccc(C(O)c2cc3c(N)c(C(=O)Nc4cccc(Cl)c4C)sc3nc2C)cc1 (centres undefined)	-51% (active)
CCN(CC)c1ccc(/C=C/C2=[N+](C)c3ccccc3C2(C)C)c(C)c1	-34.7% (active)
COc1ccc(Cn2cc3c(c2-c2ccccc2)CC(C)(C)c2cnoc2-3)cc1	16.7% (inactive)
COC(=O)N/N=C/c1c[n+]([O-])c2ccccc2[n+]1[O-]	97.2% (inactive)
CCCCC[C@H]1CC=C2C(=O)C(Cl)=C[C@@H]2CC=CCCCC(=O)O[C@@H](CCCCC)CC=C2C(=O)C(Cl)=C[C@@H]2CC=CCCCC(=O)O[C@@H](CCCCC)CC=C2C(=O)C(Cl)=C[C@@H]2CC=CCCCC(=O)O1	8.31% [8 µM] (active)
O=C(Cc1ccccc1)Nc1nnc(NC2CCN(c3nnc(NC(=O)Cc4ccccc4)s3)CC2)s1	96.7% (inactive)
CC(C)CCOc1ccc(-c2n[nH]c(C(F)(F)F)c2-c2cncc(C#N)c2)c(O)c1	3.64% (active)
COc1ccc(/C=C2\Oc3cc(C)c(Cl)cc3C2=O)cc1OC	100% (inactive)
O=C(N/N=C/c1ccc(O)cc1O)c1cccc(Nc2ccnc(C(F)(F)F)c2)c1	8.21% (active)
C=C[Si](OC(C)=O)(OC(C)=O)OC(C)=O	94.3% (inactive)
CCC(=O)Oc1cc(/C=C/C(=O)O[C@H]2C[C@H]3CN4CCc5c([nH]c6cc(OC)ccc56)[C@@H]4C[C@@H]3[C@@H](C(=O)OC)[C@@H]2OC)ccc1OC	16.3% (inactive)
C=C(c1ccc(C(=O)O)c(F)c1)c1cc2c(cc1C)C(C)(C)CCC2(C)C	97.2% (inactive)
Cc1ccc2c(c1)ncn2-c1ncnc2c1CC(C)c1ccccc1N2C (centres undefined)	-36.2% (active)
Cc1ccc([C@H]2c3[nH]c4ccccc4c3C[C@H]3C(=O)N(CCCCCCC(=O)NO)CC(=O)N23)cc1	18.6% (inactive)
CNC(=O)c1ccccc1CC1(O)c2ccccc2Oc2ccccc21	17.8% (inactive)
COc1ccc(/C=C(\C#N)n2nnc3c(F)cccc32)cc1	-5.39% (active)
COc1cc(C2CC(c3cccc(Nc4ccncc4)c3)=NN2c2ccccc2)cc(OC)c1OC (centres undefined)	-43.8% (active)
O=C1c2ccccc2C(=O)c2c(Nc3ccc(CCO)cc3)ccc(O)c21	83.9% (inactive)

Source: PubChem BioAssay (NCI)
